Measurements published in the supplement of paper PMC12494721.
Counter-ions that a name gives are not always drawn.

Assays:
Conditions in all cases: incubation time: 27 h, anaerobic, 37 °C;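 for the amine columns active = adjusted P below 0.05 in both replicates with a change the same way and a mean fold change under 0.8 or over 1.25; inactive = the rest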
[1] = tested on: Clostridium sporogenes DSM 1664; experiment: growth (OD595) fold change vs plate DMSO controls (fold change (ratio)); higher = more growth
In short: (§1)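 The reported measure is growth: the fold change against the median of DMSO controls on the plate. Absorbance at 595 nm from anaerobic 96-well mGAM cultures grown for 27 h at 37 °C was blank-subtracted, corrected for background with 20 µM compound solutions in water, and converted to OD with a calibration factor of 5. Fold changes above 1.5 appear as NA, and values are the mean of 2 biological replicates.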

Escherichia coli IAI1 [2] = experiment: as above
In short: as §1

[3] = tested on: Klebsiella aerogenes DSM 30053; experiment: as above
In short: as §1

[4] = tested on: Ruminococcus gnavus DSM 108212; experiment: as above
In short: as §1

[5] = tested on: Klebsiella aerogenes DSM 30053; experiment: fold change of Histamine concentration vs plate DMSO controls (fold change (ratio)); higher = more amine produced, active = hit call of the paper (significant change in both replicates, either direction)
In short: (§2)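 Using LC–triple-quadrupole MS with dynamic MRM, amines were quantified against external calibration curves and corrected for drift within each batch. Samples were whole anaerobic mGAM cultures of four gut strains, grown 27 h at 37 °C from OD 0.1 before 1:1 dilution, extracted with cold acetonitrile/methanol containing 0.1% formic acid and centrifuged. Compounds were present at 20 µM final (sweeteners at 50 µM final). The numbers are fold changes versus plate DMSO controls, each the mean of 2 biological replicates.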

[6] = tested on: Clostridium sporogenes DSM 1664; experiment: fold change of Tryptamine concentration vs plate DMSO controls (fold change (ratio)); higher = more amine produced, active = hit call of the paper (significant change in both replicates, either direction)
In short: as §2

[7] = tested on: Ruminococcus gnavus DSM 108212; experiment: as above
In short: as §2

Escherichia coli IAI1 [8] = experiment: fold change of Putrescine concentration vs plate DMSO controls (fold change (ratio)); higher = more amine produced, active = hit call of the paper (significant change in both replicates, either direction)
In short: as §2

[9] = tested on: Klebsiella aerogenes DSM 30053; experiment: as above
In short: as §2

Escherichia coli IAI1 [10] = experiment: fold change of Cadaverine concentration vs plate DMSO controls (fold change (ratio)); higher = more amine produced, active = hit call of the paper (significant change in both replicates, either direction)
In short: as §2

[11] = tested on: Klebsiella aerogenes DSM 30053; experiment: as above
In short: as §2

[12] = tested on: Ruminococcus gnavus DSM 108212; experiment: fold change of 2-Phenylethylamine concentration vs plate DMSO controls (fold change (ratio)); higher = more amine produced, active = hit call of the paper (significant change in both replicates, either direction)
In short: as §2

Row | Structure (SMILES) | growth [1] | growth (Escherichia coli IAI1 [2]) | growth [3] | growth [4] | fold change of Histamine concentration [5] | fold change of Tryptamine concentration [6] | fold change of Tryptamine concentration [7] | fold change of Putrescine concentration (Escherichia coli IAI1 [8]) | fold change of Putrescine concentration [9] | fold change of Cadaverine concentration (Escherichia coli IAI1 [10]) | fold change of Cadaverine concentration [11] | fold change of 2-Phenylethylamine concentration [12]
1 | CC(C(=O)O)c1ccc(C(=O)c2ccccc2)s1 (stereo not drawn) [Tiaprofenic acid] (20 µM) | 0.955 | 1.1 | 0.987 | 1.16 | 0.995 (inactive) | 0.993 (inactive) | 1.04 (inactive) | 1.08 (inactive) | 1.01 (inactive) | 0.966 (inactive) | 0.988 (inactive) | 1.07 (inactive)
2 | CCn1cc(C(=O)O)c(=O)c2cnc(N3CCNCC3)nc21 [Pipemidic acid] (20 µM) | 0.963 | 0 | 0.465 | 1.01 | 0.949 (inactive) | 1.01 (inactive) | 0.93 (inactive) | 0.313 (active) | 1.06 (inactive) | 1.81 (active) | 1.01 (inactive) | 0.934 (inactive)
3 | COc1ccc2c(c1)C(=O)N(CCc1ccc(S(=O)(=O)NC(=O)NC3CCCCC3)cc1)C(=O)C2(C)C [Gliquidone] (20 µM) | 0.999 | 1.05 | 0.984 | 0.999 | 1.04 (inactive) | 0.929 (inactive) | 0.956 (inactive) | 1.04 (inactive) | 1 (inactive) | 1.04 (inactive) | 0.988 (inactive) | 0.942 (inactive)
4 | CCN(CC)C(=O)c1cccnc1 [Nikethamide] (20 µM) | 1.07 | 1.01 | 0.998 | 1.13 | 1.02 (inactive) | 1.05 (inactive) | 1.05 (inactive) | 1.06 (inactive) | 1 (inactive) | 1.08 (inactive) | 0.993 (inactive) | 1.08 (inactive)
5 | N=C(NCCCCCCNC(=N)NC(=N)Nc1ccc(Cl)cc1)NC(=N)Nc1ccc(Cl)cc1 [Chlorhexidine] (20 µM) | 0.00305 | 0.885 | 0.782 | 0.0252 | 0.936 (inactive) | 0.032 (active) | 0.0867 (active) | 0.641 (inactive) | 0.783 (inactive) | 1.98 (active) | 1 (inactive) | 0.0518 (active)
6 | O=C(O)CCC(=O)c1ccc(-c2ccccc2)cc1 [Fenbufen] (20 µM) | 1.02 | 1.02 | 0.996 | 0.921 | 0.97 (inactive) | 0.991 (inactive) | 1.04 (inactive) | 1.04 (inactive) | 0.989 (inactive) | 0.969 (inactive) | 0.998 (inactive) | 1.06 (inactive)
7 | C[C@H](O)C(=O)Nc1c(I)c(C(=O)NC(CO)CO)c(I)c(C(=O)NC(CO)CO)c1I [Iopamidol] (20 µM) | 1.2 | 1.02 | 1.05 | 1.25 | 1.04 (inactive) | 1.03 (inactive) | 1.07 (inactive) | 0.979 (inactive) | 0.995 (inactive) | 0.999 (inactive) | 1.01 (inactive) | 1.05 (inactive)
8 | C[C@]12CCC(=O)C=C1CC[C@@H]1[C@@H]2[C@@H](O)C[C@@]2(C)[C@H]1CC[C@]2(O)C(=O)CO [Hydrocortisone] (20 µM) | 0.958 | 1.03 | 0.985 | 1.03 | 1.04 (inactive) | 1.06 (inactive) | 1.01 (inactive) | 1.04 (inactive) | 1 (inactive) | 1.03 (inactive) | 1 (inactive) | 0.975 (inactive)
9 | CN[C@H](CC(C)C)C(=O)N[C@H]1C(=O)N[C@@H](CC(N)=O)C(=O)N[C@H]2C(=O)N[C@H]3C(=O)N[C@H](C(=O)N[C@H](C(=O)O)c4cc(O)cc(O)c4-c4cc3ccc4O)[C@H](O)c3ccc(c(Cl)c3)Oc3cc2cc(c3O[C@@H]2O[C@H](CO)[C@@H](O)[C@H](O)[C@H]2O[C@H]2C[C@](C)(N)[C@H](O)[C@H](C)O2)Oc2ccc(cc2Cl)[C@H]1O [Vancomycin hydrochloride] (20 µM) | 0 | 1.06 | 1.01 | 0.17 | 1.07 (inactive) | 0.0328 (active) | 0.0491 (active) | 1.01 (inactive) | 1.04 (inactive) | 0.953 (inactive) | 0.998 (inactive) | 0.0538 (active)
10 | OCCN1CCN(CC/C=C2/c3ccccc3Sc3ccc(C(F)(F)F)cc32)CC1 [Flupentixol dihydrochloride cis-(Z)] (20 µM) | 1.03 | 0.959 | 0.968 | 0.925 | 1 (inactive) | 1.12 (inactive) | 0.921 (inactive) | 1.02 (inactive) | 0.933 (inactive) | 0.852 (inactive) | 1.02 (inactive) | 1.06 (inactive)
11 | NC(=O)c1cnccn1 [Pyrazinamide] (20 µM) | 0.992 | 1.04 | 1 | 1.12 | 0.957 (inactive) | 1.04 (inactive) | 0.958 (inactive) | 1.01 (inactive) | 1 (inactive) | 0.98 (inactive) | 1.01 (inactive) | 0.906 (inactive)
12 | CC(C)NCC(O)c1cc(O)cc(O)c1 (stereo not drawn) [Metaproterenol sulfate] (20 µM) | 0.982 | 1.03 | 1.02 | 1.17 | 0.981 (inactive) | 1.03 (inactive) | 0.957 (inactive) | 1.03 (inactive) | 0.979 (inactive) | 0.974 (inactive) | 0.992 (inactive) | 0.938 (inactive)
13 | CC(=O)N(CC(O)CO)c1c(I)c(C(=O)NCC(O)CO)c(I)c(C(=O)NCC(O)CO)c1I (stereo not drawn) [Iohexol] (20 µM) | 1 | 1.02 | 1.04 | 0.911 | 0.958 (inactive) | 0.975 (inactive) | 1.01 (inactive) | 1.02 (inactive) | 0.997 (inactive) | 0.992 (inactive) | 1 (inactive) | 1.01 (inactive)
14 | CC(CNC1CCCCC1)OC(=O)c1ccccc1 (stereo not drawn) [Hexylcaine hydrochloride] (20 µM) | 1 | 0.961 | 1.01 | 1.02 | 1.02 (inactive) | 1.03 (inactive) | 1.01 (inactive) | 1 (inactive) | 0.988 (inactive) | 0.994 (inactive) | 0.984 (inactive) | 1.01 (inactive)
15 | NNC(=O)c1ccncc1 [Isoniazid] (20 µM) | 1.22 | 1.01 | 0.936 | 0.727 | 1.03 (inactive) | 1.05 (inactive) | 0.851 (inactive) | 1.03 (inactive) | 0.991 (inactive) | 1.01 (inactive) | 0.988 (inactive) | 0.844 (inactive)
16 | CCCCCCCCCCCCCCCC[N+](C)(C)CCN(Cc1ccc(OC)cc1)c1ncccn1 [Thonzonium bromide] (20 µM) | 0.856 | 1.04 | 1.02 | 1 | 1.04 (inactive) | 0.673 (active) | 0.742 (active) | 1.06 (inactive) | 1 (inactive) | 0.984 (inactive) | 0.995 (inactive) | 0.782 (inactive)
17 | CNCCCC1c2ccccc2C=Cc2ccccc21 [Protriptyline hydrochloride] (20 µM) | 0.921 | 1.01 | 0.958 | 0.968 | 1.02 (inactive) | 1.12 (inactive) | 0.848 (inactive) | 1.17 (inactive) | 1.02 (inactive) | 1.12 (inactive) | 0.998 (inactive) | 0.829 (inactive)
18 | NS(=O)(=O)c1cc(C(=O)O)c(NCc2ccco2)cc1Cl [Furosemide] (20 µM) | 0.941 | 1.01 | 1.04 | 1.22 | 0.987 (inactive) | 0.964 (inactive) | 1.01 (inactive) | 1.04 (inactive) | 0.984 (inactive) | 0.995 (inactive) | 0.988 (inactive) | 0.964 (inactive)
19 | O=C(CCCN1CCC(O)(c2ccc(Br)cc2)CC1)c1ccc(F)cc1 [Bromperidol] (20 µM) | 0.952 | 0.965 | 0.953 | 0.813 | 1.02 (inactive) | 1.02 (inactive) | 0.916 (inactive) | 0.99 (inactive) | 1 (inactive) | 0.913 (inactive) | 0.998 (inactive) | 0.949 (inactive)
20 | CC(C(=O)O)c1ccc(CC2CCCC2=O)cc1 (stereo not drawn) [Loxoprofen] (20 µM) | 1.24 | 1.03 | 1.06 | 1.13 | 0.95 (inactive) | 1.05 (inactive) | 1 (inactive) | 1.02 (inactive) | 1.02 (inactive) | 0.981 (inactive) | 1.01 (inactive) | 0.997 (inactive)
21 | CC(C)[C@H]1CC[C@H](C(=O)N[C@H](Cc2ccccc2)C(=O)O)CC1 [Nateglinide] (20 µM) | 1.11 | 1.22 | 1.02 | 0.903 | 1.01 (inactive) | 0.94 (inactive) | 1.02 (inactive) | 1.2 (inactive) | 1 (inactive) | 0.984 (inactive) | 1 (inactive) | 1.05 (inactive)
22 | CC(C)[C@H](N)C(=O)OCC(CO)OCn1cnc2c(=O)nc(N)[nH]c21 (stereo partly drawn) [Valganciclovir hydrochloride] (20 µM) | 1.1 | 0.991 | 1.03 | 0.987 | 0.998 (inactive) | 0.983 (inactive) | 0.964 (inactive) | 1.01 (inactive) | 1.01 (inactive) | 1.01 (inactive) | 1.01 (inactive) | 0.926 (inactive)
23 | CCCNC(C)C(=O)Nc1ccccc1C (stereo not drawn) [Prilocaine hydrochloride] (20 µM) | 0.947 | 0.973 | 1.02 | 0.708 | 1.07 (inactive) | 0.934 (inactive) | 1.02 (inactive) | 1.01 (inactive) | 1.02 (inactive) | 0.993 (inactive) | 0.988 (inactive) | 1 (inactive)
24 | CCCCCCCC/C=C\CCCCCCCCCCCC(=O)O [Erucic acid] (20 µM) | 0.975 | 1 | 1.04 | 1.06 | 1.02 (inactive) | 1.1 (inactive) | 0.851 (inactive) | 0.981 (inactive) | 1.01 (inactive) | 1.06 (inactive) | 0.99 (inactive) | 0.86 (inactive)
